The sample as a whole holds a higher share of the strongest signals than the screen did.
What was measured:
Test in all cases: glycan array binding signal (z-score within array); higher = stronger binding
Settings in all cases: glycan notation: IUPAC condensed, linker removed
[1] = biological target: Fuc(a1-2)Gal(b1-3)GlcNAc(b1-3)[Gal(b1-4)[Fuc(a1-3)]GlcNAc(b1-6)]Gal(b1-4)Glc
In short: (§1)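 Arrays were curated from the Consortium for Functional Glycomics database, 3228 in total, and kept only where the protein sequence was available. Binding is expressed as a within-array Z-score. This score was averaged across arrays of the same protein sequence at different concentrations or buffers and across linkers, and negative values can be read as non-binding.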

[2] = biological target: Fuc(a1-2)Gal(b1-4)GlcNAc(b1-2)Man(a1-3)[Fuc(a1-2)Gal(b1-4)GlcNAc(b1-2)Man(a1-6)]Man(b1-4)GlcNAc(b1-4)GlcNAc
In short: as §1

[3] = biological target: Fuc(a1-2)[GalNAc(a1-3)]Gal(b1-4)GlcNAc(b1-3)Gal(b1-4)GlcNAc(b1-3)Gal(b1-4)GlcNAc
In short: as §1

[4] = biological target: Fuc(a1-2)[GalNAc(a1-4)]Gal(b1-4)GlcNAc
In short: as §1

Gal(a1-2)Gal = biological target: Gal(a1-2)Gal
In short: as §1

[5] = biological target: Gal(a1-3)[Gal(a1-4)]Gal(b1-4)GlcNAc
In short: as §1

Gal(a1-4)Gal(b1-4)GlcNAc = biological target: Gal(a1-4)Gal(b1-4)GlcNAc
In short: as §1

[6] = biological target: Gal(b1-4)GlcNAc(b1-6)Gal(b1-4)GlcNAc(b1-6)GalNAc
In short: as §1

[7] = biological target: Gal(b1-4)GlcNAc(b1-6)GalNAc
In short: as §1

Gal3S6S(b1-4)GlcNAc6S = biological target: Gal3S6S(b1-4)GlcNAc6S
In short: as §1

GalNAc(b1-3)Gal = biological target: GalNAc(b1-3)Gal
In short: as §1

[8] = biological target: GalNAc(b1-3)Gal(a1-4)Gal(b1-4)GlcNAc
In short: as §1

[9] = biological target: GalNAc(b1-3)Gal(a1-4)Gal(b1-4)GlcNAc(b1-3)Gal(b1-4)Glc
In short: as §1

[10] = biological target: GlcNAc(a1-4)Gal(b1-4)GlcNAc(b1-3)Gal(b1-4)Glc
In short: as §1

GlcNAc(b1-6)GalNAc = biological target: GlcNAc(b1-6)GalNAc
In short: as §1

Kdn(a2-3)Gal(b1-3)GlcNAc = biological target: Kdn(a2-3)Gal(b1-3)GlcNAc
In short: as §1

Kdn(a2-3)Gal(b1-4)GlcNAc = biological target: Kdn(a2-3)Gal(b1-4)GlcNAc
In short: as §1

Man(a1-3)[Man(a1-6)]Man = biological target: Man(a1-3)[Man(a1-6)]Man
In short: as §1

[11] = biological target: Man(a1-3)[Man(a1-6)]Man(a1-6)[Man(a1-2)Man(a1-3)]Man(b1-4)GlcNAc(b1-4)GlcNAc
In short: as §1

[12] = biological target: Neu5Ac(a2-3)Gal(b1-3)GalNAc
In short: as §1

[13] = biological target: Neu5Ac(a2-3)Gal(b1-3)GalNAc(b1-3)Gal(b1-4)GlcNAc
In short: as §1

[14] = biological target: Neu5Ac(a2-3)Gal(b1-3)[Neu5Ac(a2-3)Gal(b1-4)]GlcNAc
In short: as §1

Neu5Ac(a2-3)GalNAc = biological target: Neu5Ac(a2-3)GalNAc
In short: as §1

[15] = biological target: Neu5Ac(a2-6)GlcNAc(b1-4)GlcNAc
In short: as §1

[16] = biological target: Neu5Ac(b2-6)Gal(b1-4)GlcNAc
In short: as §1

Neu5Ac(b2-6)GalNAc = biological target: Neu5Ac(b2-6)GalNAc
In short: as §1

[17] = biological target: Neu5Gc(a2-3)Gal(b1-4)[Fuc(a1-3)]GlcNAc
In short: as §1

Neu5Gc(a2-6)GalNAc = biological target: Neu5Gc(a2-6)GalNAc
In short: as §1

[18] = biological target: Fuc(a1-2)Gal6S(b1-4)GlcNAc
In short: as §1

Fuc(a1-2)[Gal(a1-3)]Gal = biological target: Fuc(a1-2)[Gal(a1-3)]Gal
In short: as §1

[19] = biological target: Fuc(a1-2)[Gal(a1-3)]Gal(b1-3)GlcNAc
In short: as §1

[20] = biological target: Fuc(a1-3)[Gal(b1-4)]GlcNAc(b1-2)Man(a1-3)[Fuc(a1-3)[Gal(b1-4)]GlcNAc(b1-2)Man(a1-6)]Man(b1-4)GlcNAc(b1-4)GlcNAc
In short: as §1

[21] = biological target: Fuc(a1-3)[Gal(b1-4)]GlcNAc(b1-3)Gal(b1-3)[Fuc(a1-4)]GlcNAc
In short: as §1

Gal(b1-2)Gal = biological target: Gal(b1-2)Gal
In short: as §1

[22] = biological target: Gal(b1-4)GlcNAc(b1-2)Man(a1-6)[Man(a1-3)]Man(b1-4)GlcNAc(b1-4)GlcNAc
In short: as §1

[23] = biological target: Gal(b1-4)GlcNAc(b1-3)Gal(b1-4)Glc
In short: as §1

Gal3S(b1-4)GlcNAc = biological target: Gal3S(b1-4)GlcNAc
In short: as §1

Gal3S6S(b1-4)GlcNAc = biological target: Gal3S6S(b1-4)GlcNAc
In short: as §1

GalNAc(a1-3)Gal = biological target: GalNAc(a1-3)Gal
In short: as §1

[24] = biological target: GlcNAc(a1-4)Gal(b1-4)GalNAc
In short: as §1

[25] = biological target: GlcNAc(a1-4)Gal(b1-4)GlcNAc(b1-3)Gal(b1-4)[Fuc(a1-3)]GlcNAc(b1-3)Gal(b1-4)[Fuc(a1-3)]GlcNAc
In short: as §1

[26] = biological target: GlcNAc(b1-3)Gal(b1-4)GlcNAc
In short: as §1

GlcNAc(b1-3)Man = biological target: GlcNAc(b1-3)Man
In short: as §1

[27] = biological target: Man(a1-2)Man(a1-2)Man(a1-6)[Man(a1-3)]Man
In short: as §1

Man(a1-2)Man(a1-3)Man = biological target: Man(a1-2)Man(a1-3)Man
In short: as §1

[28] = biological target: Neu5Ac(a2-3)Gal(b1-3)GalNAc6S
In short: as §1

[29] = biological target: Neu5Ac(a2-3)Gal(b1-4)GlcNAc(b1-3)Gal(b1-4)GlcNAc(b1-3)Gal(b1-4)GlcNAc
In short: as §1

[30] = biological target: Neu5Ac(a2-6)GlcNAc(b1-4)GlcNAc(b1-4)GlcNAc
In short: as §1

[31] = biological target: Neu5Ac9Ac(a2-3)Gal(b1-4)GlcNAc
In short: as §1

[32] = biological target: Neu5Gc(a2-3)Gal(b1-3)GlcNAc
In short: as §1

B1: HHL-1 (Homo sapiens), P07306 (protein)
chain: TKEYQDLQHLDNEESDHHQLRKGPPPPQPLLQRLCSGPRLLLLSLGLSLLLLVVVCVIGSQNSQLQEELRGLRETFSNFTASTEAQVKGLSTQGGNVGRKMKSLESQLEKQQKDLSEDHSSLLLHVKQFVSDLRSLSCQMAALQGNGSERTCCPVNWVEHERSCYWFSRSGKAWADADNYCRLEDAHLVVVTSWEEQKFVQHHIGPVNTWMGLHDQNGPWKWVDGTDYETGFKNWRPEQPDDWYGHGLGGGEDCAHFTDDGRWNDDVCQRPYRWVCETELDKASQEPPLL
[1]
  glycan array binding signal (z-score): 0.628
[2]
  glycan array binding signal (z-score): -0.533
[3]
  glycan array binding signal (z-score): -0.3
[4]
  glycan array binding signal (z-score): 7.69
Gal(a1-2)Gal
  glycan array binding signal (z-score): 0.419
[5]
  glycan array binding signal (z-score): 0.667
Gal(a1-4)Gal(b1-4)GlcNAc
  glycan array binding signal (z-score): -0.54
[6]
  glycan array binding signal (z-score): 0.262
[7]
  glycan array binding signal (z-score): 4.51
Gal3S6S(b1-4)GlcNAc6S
  glycan array binding signal (z-score): 0.503
GalNAc(b1-3)Gal
  glycan array binding signal (z-score): 4.09
[8]
  glycan array binding signal (z-score): 5.53
[9]
  glycan array binding signal (z-score): 5.52
[10]
  glycan array binding signal (z-score): -0.538
GlcNAc(b1-6)GalNAc
  glycan array binding signal (z-score): 7.59
Kdn(a2-3)Gal(b1-3)GlcNAc
  glycan array binding signal (z-score): -0.538
Kdn(a2-3)Gal(b1-4)GlcNAc
  glycan array binding signal (z-score): 0.051
Man(a1-3)[Man(a1-6)]Man
  glycan array binding signal (z-score): -0.472
[11]
  glycan array binding signal (z-score): -0.485
[12]
  glycan array binding signal (z-score): 0.366
[13]
  glycan array binding signal (z-score): -0.541
[14]
  glycan array binding signal (z-score): -0.548
Neu5Ac(a2-3)GalNAc
  glycan array binding signal (z-score): -0.482
[15]
  glycan array binding signal (z-score): 0.387
[16]
  glycan array binding signal (z-score): -0.409
Neu5Ac(b2-6)GalNAc
  glycan array binding signal (z-score): -0.515
[17]
  glycan array binding signal (z-score): 0.159
Neu5Gc(a2-6)GalNAc
  glycan array binding signal (z-score): -0.536

B2: DETC sTCR (Mus musculus) (protein)
chain: LDVYLEPVAKTFTVVAGDPASFYCTVTGGDMKNYHMSWYKKNGTNALFLVYKLNSNSTDGGKSNLKGKINISKNQFILDIQKATMKDAGTYYCGSDIGGSSWDTRQMFFGTGIELFVEPKSQPPAKPSVFIMKNGTNVACLVKDFYPKEVTISLRSSKKIVEFDPAIVISPSGKYSAVKLGQYGDSNSVTCSVQHNSETVHSTDFEPYANSFNNEKLPEPENDTQISEPCSSADLVPRGSTTAPSAQLKKKLQALKKKNAQLKWKLQALKKKLAQHHHHHHDSWISQDQLSFTRRPNKTVHISCKLSGVPLHNTIVHWYQLKEGEPLRRIFYGSVKTYKQDKSHSRLEIDEKDDGTFYLIINNVVTSDEATYYCACWDSSGFHKVFAEGTKLIVIPSDKRLDADISPKPTIFLPSVAETNLHKTGTYLCLLEKFFPDVIRVYWKEKDGNTILDSQEGDTLKTNDTYMKFSWLTVPERAMGKEHRCIVKHENNKGGADQEIFFPSIKKVAVSTKPTTCSSADLVPRGSTTAPSAQLEKELQALEKENAQLEWELQALEKELAQLNDIFEAQKIEW
[1]
  glycan array binding signal (z-score): -0.448
[18]
  glycan array binding signal (z-score): 2.96
Fuc(a1-2)[Gal(a1-3)]Gal
  glycan array binding signal (z-score): 0.343
[19]
  glycan array binding signal (z-score): -0.572
[20]
  glycan array binding signal (z-score): -0.52
[21]
  glycan array binding signal (z-score): -0.531
Gal(b1-2)Gal
  glycan array binding signal (z-score): -0.101
[22]
  glycan array binding signal (z-score): 6.38
[23]
  glycan array binding signal (z-score): -0.495
Gal3S(b1-4)GlcNAc
  glycan array binding signal (z-score): 2.74
Gal3S6S(b1-4)GlcNAc
  glycan array binding signal (z-score): -0.25
GalNAc(a1-3)Gal
  glycan array binding signal (z-score): -0.71
[24]
  glycan array binding signal (z-score): 3.96
[25]
  glycan array binding signal (z-score): 5.91
[26]
  glycan array binding signal (z-score): -0.215
GlcNAc(b1-3)Man
  glycan array binding signal (z-score): -0.035
[27]
  glycan array binding signal (z-score): 0.993
Man(a1-2)Man(a1-3)Man
  glycan array binding signal (z-score): -0.043
[28]
  glycan array binding signal (z-score): 1.09
[29]
  glycan array binding signal (z-score): -0.518
[30]
  glycan array binding signal (z-score): 5.83
[31]
  glycan array binding signal (z-score): 0.262
[32]
  glycan array binding signal (z-score): -0.599

— the supplement of paper PMC8728848
